Test results: the supplement of paper PMC13380429

Key:
[1] = test system: Vero E6 infected with SARS-CoV-2; assay: morphology score (similarity to uninfected cells); higher = more like uninfected cells; conditions: 24 h
[2] = test system: Vero E6 infected with SARS-CoV-2; assay: SARS-CoV-2 infection rate relative to infected DMSO; higher = more infection, active = 60 or less; conditions: 24 h

| Structure (SMILES) | morphology score [1] | SARS-CoV-2 infection rate [2] |
| --- | --- | --- |
| CCOC(=O)c1cnc2c(cnn2CC)c1NN=C(C)C [etazolate] (10 µM) | 0.254 | 100% (inactive) |
| O=C(O)C(=O)Nc1cccc(-c2nnn[nH]2)c1 [acitazanolast] (10 µM) | 0.235 | 95% (inactive) |
| Cc1ncc(COP(=O)([O-])[O-])c(CN(CCN(CC(=O)O)Cc2c(COP(=O)([O-])O)cnc(C)c2O)CC(=O)O)c1O.[Mn].[Na+].[Na+].[Na+] [Mangafodipir (trisodium)] (10 µM) | -0.000637 | 120% (inactive) |
| NC(=O)c1ccc(F)c2c1C[C@@H](N(C1CCC1)C1CCC1)CO2 [robalzotan] (10 µM) | 0.00904 | 100% (inactive) |
| C[S+](CC[C@H](N)C(=O)O)C[C@H]1O[C@@H](n2cnc3c(N)ncnc32)[C@H](O)[C@@H]1O (some centres undefined) [ademetionine] (10 µM) | 0.0625 | 96.5% (inactive) |
| Nc1ncnc2c1ncn2[C@@H]1O[C@H](CO)C[C@H]1O [cordycepin] (10 µM) | -0.1 | 112% (inactive) |
| O=C(NNc1ccccc1)c1ccncc1 [plurisin-1] (10 µM) | -0.14 | 108% (inactive) |
| NCCc1ccc(O)c(O)c1 [dopamine] (10 µM) | -0.112 | 100% (inactive) |
| NC(N)=Nc1nc(CSCCN/C=N/S(=O)(=O)c2ccc(Br)cc2)cs1 [ebrotidine] (10 µM) | 0.0177 | 97% (inactive) |
| CCCCCCCCCCCCCCCC[n+]1ccccc1 [cetylpyridinium] (0.833333 µM) | 0.0939 | 86% (inactive) |
| CC(C)(C)c1cc(C(C)(C)C)c2c(c1)C(O)(C(F)(F)F)C(=O)O2 (racemic) (10 µM) | 0.239 | 95.5% (inactive) |
| Cc1c(-c2ccc(O)cc2)n(Cc2ccc(OCCN3CCCCCC3)cc2)c2ccc(O)cc12 [bazedoxifene] (0.833333 µM) | 0.201 | 101% (inactive) |
| CCCCCCCC/C=C\CCCCCCCC(=O)N[C@@H](CO)Cc1ccc(O)cc1 (10 µM) | 0.123 | 104% (inactive) |
| CC(=O)/N=c1/sc(S(N)(=O)=O)nn1C [methazolamide] (10 µM) | -0.0286 | 105% (inactive) |
| O=c1ccc2ccc(OCCCCN3CCN(c4cccc5sccc45)CC3)cc2[nH]1 [brexpiprazole] (10 µM) | 0.0142 | 98.5% (inactive) |
| CCN(CC)CCOCCOC(=O)C1(c2ccccc2)CCCC1 [carbetapentane] (10 µM) | 0.363 | 83% (inactive) |
| CN1CCCN(C(c2ccccc2)c2ccc(Cl)cc2)CC1 (centres undefined) [homochlorcyclizine] (10 µM) | 0.29 | 59.5% (active) |
| COc1cccc(-c2cc(=O)c3ccccc3o2)c1N (10 µM) | -0.25 | 118% (inactive) |
| CSc1ccc(OCc2ncc([N+](=O)[O-])n2C)cc1 [fexinidazole] (10 µM) | -0.0351 | 114% (inactive) |
| CONC(=N)c1ccc(-c2ccc(-c3ccc(C(=N)NOC)cc3)o2)cc1 [pafuramidine] (10 µM) | 0.0672 | 106% (inactive) |
| N=C(N)Nc1ccc(C(=O)Oc2ccc3cc(C(=N)N)ccc3c2)cc1 [nafamostat] (10 µM) | 0.172 | 108% (inactive) |

| Structure (SMILES) | morphology score [1] | SARS-CoV-2 infection rate [2] |
| --- | --- | --- |
| NC(=O)c1ccc(I)c([N+](=O)[O-])c1 [iniparib] (10 µM) | 0.0662 | 106% (inactive) |
| C=C[C@]1(C)C[C@@H](OC(=O)CS[C@@H]2C[C@H]3CC[C@@H](C2)N3C)[C@]2(C)[C@H](C)CC[C@]3(CCC(=O)[C@H]32)[C@@H](C)[C@@H]1O [retapamulin] (10 µM) | 0.0286 | 109% (inactive) |
| C=CC[C@]1(O)CC[C@H]2[C@@H]3CCC4=CC(=O)CCC4=C3C=C[C@@]21C [altrenogest] (10 µM) | 0.0206 | 105% (inactive) |
| Cc1ccc(NC(=O)CCCCCC(=O)Nc2ccccc2N)cc1 (0.833333 µM) | -0.0538 | 103% (inactive) |
| COC(=O)C1=C(C)N(C)C(C)=C(C(=O)OC)C1c1ccc(C(F)(F)F)cc1 (10 µM) | -0.13 | 114% (inactive) |
| O=c1c(-c2ccc(O)cc2)coc2c([C@@H]3O[C@H](CO)[C@@H](O)[C@H](O)[C@H]3O)c(O)ccc12 [puerarin] (10 µM) | 0.0648 | 98.5% (inactive) |
| O=C(O)[C@H]1CCCN(CCC=C(c2ccccc2)c2ccccc2)C1 (racemic) (10 µM) | 0.0757 | 88.5% (inactive) |
| N#C/C(=C\c1ccc(O)c(O)c1)C(=O)NCCCc1ccccc1 (0.833333 µM) | -0.0747 | 119% (inactive) |
| O=C(O)P(=O)(O)O [foscarnet] (10 µM) | 0.202 | 98% (inactive) |
| CNc1ncc2cc(-c3cc(NC(=O)NCCC(C)(C)C)c(F)cc3C)c(C)nc2n1 (10 µM) | 0.18 | 106% (inactive) |
| CCN(CC)CCOC(=O)C(c1ccccc1)c1ccccc1 [adiphenine] (10 µM) | -0.106 | 110% (inactive) |
| O=C(C(c1ccccc1)c1ccccc1)N1CCN(CC(O)COc2cccc3ncccc23)CC1 (centres undefined) [dofequidar] (10 µM) | 0.14 | 89.5% (inactive) |
| COCCN1CCC(C(=O)NO)(S(=O)(=O)c2ccc(Oc3ccc(OC(F)(F)F)cc3)cc2)CC1 (10 µM) | 0.0474 | 110% (inactive) |
| O=C(O)c1cccnc1 [niacin] (10 µM) | 0.195 | 102% (inactive) |
| CCCCCCCCCCCCCCOc1ccc(C(=O)O)o1 (0.833333 µM) | 0.208 | 96.5% (inactive) |
| Cc1cccc(C)c1NC(=O)CN1CCN(CCCC(c2ccc(F)cc2)c2ccc(F)cc2)CC1 [lidoflazine] (10 µM) | 0.34 | 76.5% (inactive) |
| Cc1cnc(C(=O)N[C@H]2CCCCC/C=C\[C@@H]3C[C@@]3(C(=O)NS(=O)(=O)C3CC3)NC(=O)[C@@H]3C[C@@H](Oc4nc5ccccc5c5ccccc45)CN3C2=O)cn1 [paritaprevir] (10 µM) | 0.303 | 98% (inactive) |
| Nc1nccc(-c2c(-c3ccc(F)cc3)ncn2C2CCCCC2)n1 (0.833333 µM) | 0.197 | 103% (inactive) |
| CCc1cncnc1N1CCN(Cc2nc3cc(C(F)(F)F)ccc3[nH]2)CC1 (10 µM) | -0.441 | 116% (inactive) |
| CC(C)(C)[C@H]1CC[C@H](CC2=C(O)C(=O)c3ccccc3C2=O)CC1 [buparvaquone] (0.833333 µM) | 0.0418 | 94% (inactive) |
| COc1ccccc1OCC(O)CO (centres undefined) [guaifenesin] (10 µM) | -0.044 | 112% (inactive) |

| Structure (SMILES) | morphology score [1] | SARS-CoV-2 infection rate [2] |
| --- | --- | --- |
| OC(c1ccccc1)C1CCN(CCc2ccccc2)CC1 (centres undefined) (10 µM) | -0.103 | 106% (inactive) |
| O=C(O)c1cn(-c2ccc(F)cc2)c2cc(N3CCNCC3)c(F)cc2c1=O [sarafloxacin] (10 µM) | 0.213 | 93% (inactive) |
| Oc1cc2c(cc1O)CN(C(=S)NCCc1ccc(Cl)cc1)CCC2 [capsazepine] (10 µM) | -0.103 | 92.5% (inactive) |
| OCCn1cc(-c2ccc3c(c2)CC/C3=N\O)c(-c2ccncc2)n1 (10 µM) | 0.0962 | 79.5% (inactive) |
| COc1ccccc1N1CCN(CCCCN2C(=O)c3ccccc3C2=O)CC1 (10 µM) | 0.185 | 99% (inactive) |
| COc1ccc(/C=C/C(=O)Nc2ccccc2C(=O)O)cc1OC [tranilast] (10 µM) | 0.0917 | 108% (inactive) |
| CN(C)CC[C@@H](c1ccc(Cl)cc1)c1ccccn1 [chlorphenamine] (10 µM) | 0.0978 | 97.8% (inactive) |
| Cc1cnc(-c2cc(N3CCN(C(=O)CCS(C)(=O)=O)CC3)ncc2Cl)c(C)c1 (10 µM) | 0.241 | 105% (inactive) |
| CCCc1cc(=O)[nH]c(=S)[nH]1 [propylthiouracil] (10 µM) | 0.00376 | 104% (inactive) |
| NC1CCN(c2nc3c(cc2F)c(=O)c(C(=O)O)cn3-c2ccc(F)cc2F)C1 (centres undefined) [tosufloxacin] (10 µM) | -0.115 | 112% (inactive) |
| O=c1cc(-c2ccccc2)oc2cc(O)cc(O)c12 [chrysin] (10 µM) | 0.175 | 104% (inactive) |
| CC[C@H](CC[C@@H](C)[C@H]1CC[C@H]2[C@@H]3CC=C4C[C@@H](O[C@@H]5O[C@H](CO)[C@@H](O)[C@H](O)[C@H]5O)CC[C@]4(C)[C@H]3CC[C@]12C)C(C)C [daucosterol] (10 µM) | 0.0785 | 102% (inactive) |
| C[C@]12CCC(=O)C=C1CC[C@@H]1[C@@H]2[C@@H](O)C[C@@]2(C)[C@H]1CC[C@]2(O)C(=O)COC(=O)CCC(=O)O [hydrocortisone-hemisuccinate] (10 µM) | -0.338 | 116% (inactive) |
| Cc1cc(O)ccc1Cl [chlorocresol] (10 µM) | 0.0498 | 95.5% (inactive) |
| Oc1cc2c(cc1O)[C@H](Cc1cccc3ccccc13)NCC2 (10 µM) | -0.102 | 119% (inactive) |
| CN1CCCCC1CCN1c2ccccc2Sc2ccc([S+](C)[O-])cc21 (centres undefined) [mesoridazine] (10 µM) | 0.323 | 91% (inactive) |
| CC[C@@]1(O)C(=O)OCc2c1cc1n(c2=O)Cc2cc3ccccc3nc2-1 [camptothecin] (0.833333 µM) | -0.218 | 114% (inactive) |
| Nc1nnc(Sc2ncc([N+](=O)[O-])s2)s1 (0.833333 µM) | 0.248 | 90.5% (inactive) |
| CNc1cc(OC)c(C(=O)NC2CCN(Cc3ccccc3)C2C)cc1Cl (centres undefined) [nemonapride] (10 µM) | 0.642 | 36.5% (active) |
| CC(C)(Sc1ccncc1-c1ccc(C#N)c2ccccc12)C(=O)O [verinurad] (10 µM) | 0.122 | 98% (inactive) |
